The source of these data is ChEMBL document CHEMBL4513216, “Probing the Open Global Health Chemical Diversity Library for Multistage-Active Starting Points for Next-Generation Antimalarials” (ACS Infect Dis, 2020).

Out of some 65,000 compounds screened, about 2,100 (3.2%) showed an effect of 50% or more. The median lay at about -52%. Shown is part of a subset that was picked to be rich in strong results.

This test has as its system Plasmodium falciparum. The test is described as follows: Screen against P. falciparum Asexual Blood Stage (ABS), at 5uM. Particulars: tested at 5 uM. In kind it is functional, Dd2.
For `O=C(c1cc(-c2ccn(CC3CC3)n2)n2ccccc12)N1CCCO1`, the INHIBITION is on record as -84.4%.
As for `CC(C)CC(NCc1ccsc1)c1ccccn1` (configuration not stated), the INHIBITION is listed as 60%.
The same measure for `CCc1cnc(N)nc1NCCCn1nc(C)nc1C`: -44.2%; for `CC(C)n1nc(CN2CCOCC2)c2c1CN(C(=O)c1ccno1)C2`: -44.4%.
For `NC1CCCCN(Cc2ccccc2CS(=O)(=O)c2ccccc2)C1` (configuration not stated), the INHIBITION worked out at 55.9%.
The same measure for `Cc1cc(C[C@@H]2COC[C@H]2NCc2ccc(Cl)c(Cl)c2)on1`: -65.7%.
The same measure for `CO[C@H]1CN(Cc2cc(Cn3cncn3)c(C)cc2C)CC[C@H]1N`: -28.2%; for `COCCN1CCC(NC(=O)NCC2(c3cccc(F)c3)CC2)C1` (configuration not stated): -77.2%; for `COc1cccc(CCC2CCCN(Cc3ncc[nH]3)C2)c1` (configuration not stated): 22%.
Under `CC(C)(C)C1CCC(NCCN2CCOCC2)CC1` (configuration not stated) stands 56.3%; under `O=C(NCCCN1CCOCC1)c1nc(-c2ccc3cc[nH]c3c2)no1`, 20.5%; under `Cc1cc(C)n(CC2CCCN2C(=O)c2ccc3[nH]cnc3c2)n1` (configuration not stated), -163%.
As to `CSCC(CCO)NC(=O)c1cccc(F)c1Cl` (configuration not stated), the INHIBITION is listed as 9.25%.
Under `Cc1cc(-n2cccn2)ccc1CN1CCC(O)(CN2CCCCC2)C1` (configuration not stated) stands 62.1%.
Under `CCNC(=O)C1CCN(c2cc(-c3ccccc3)nc3ccnn23)C1` (configuration not stated) stands -26.4%; under `c1cc(CN2CCC3(CCOCC3COCC3CC3)CC2)co1` (configuration not stated), 14.4%.
The same measure for `CN(C)C[C@@H]1CN(Cc2ccccc2C#N)C[C@@H]1CO`: -47.7%; for `Cc1c[nH]nc1C1CCCN1Cc1nccn1C` (configuration not stated): 57.3%.
Turning to `CCn1c(C2CCNCC2)nn(Cc2ccc(C(=O)NC)o2)c1=O`, the INHIBITION is -72.6%.
For `Cc1n[nH]c(SCCNC2CCN(c3nc4ccccc4s3)CC2)n1`, the INHIBITION was -196%.
With `Cc1cccc(C2CCCN2Cc2nc(N)nc(N(C)C)n2)c1C` (configuration not stated), the INHIBITION is listed as -12.4%.
`CCCc1cnc(C)nc1N1CCC(Cn2cc(CO)nn2)CC1`: the INHIBITION is -65.7%.
Under `COc1ccc(-n2cnnc2SCC(=O)N(C)C(C)C)cn1` stands -60.2%; under `COc1ccc2c(c1)C(=O)NC1(CC2)CCN(Cc2ccc(F)cc2)C1` (configuration not stated), 66.7%; under `Cc1nccn1-c1ccc(N2CCC(N[C@H](C)C(C)C)CC2)cc1`, -49.6%.
Under `CN(C)c1nc(O)cc(C2CCN(C(=O)Cc3ccccn3)C2)n1` (configuration not stated) stands -107%; under `Cc1ccc(CCC(=O)N2CCC(Nc3cccnn3)CC2)cc1`, -69.1%; under `CCN(C)C1COC2(CCN(C(=O)c3ccc(Cl)cc3)CC2)C1` (configuration not stated), 2.64%.
Regarding `CCC1c2ccsc2CCN1C(=O)NCc1cccnc1OC` (configuration not stated), the INHIBITION was 46.8%.
With `CNC(=O)c1nc(COc2ccc3c(c2)OCO3)no1`, the INHIBITION is given as -139%.
Take `Cc1cccc(-c2nccnc2C2CCCN(C)C2)c1C` (configuration not stated): the INHIBITION is given as 2.65%.
The same measure for `CCC(Nc1nc(CCN)nc2ccccc12)c1cccs1` (configuration not stated): 63.5%.
The same measure for `Cc1cc(CN2CCCC2Cn2cccn2)no1` (configuration not stated): -13.9%; for `CC(C)c1cncnc1-c1cc(F)cc2c1OC(CN)C2` (configuration not stated): 29.4%.
The same measure for `Cc1cnn(CCNCc2ccc(OCc3ccccn3)cc2)c1`: -12.3%; for `COc1nc2ccn(CCc3cnccn3)c(=O)c2cc1C#N`: -11.9%.
Turning to `OCCCNc1nc(O)c2c(n1)-c1ccccc1CC21CCCCC1`, the INHIBITION is reported as 4.32%.
With `CCOCC(=O)N1C[C@@H]2CC[C@H](Oc3ccccc3)[C@@H]2C1`, the INHIBITION is reported as -68.1%.
Take `O=C(NCC1CCN(CCc2ccccc2)C1)c1cc(Cl)c[nH]1` (configuration not stated): the INHIBITION turned out to be 65.1%.
Under `CC(NCC(N)=O)c1c(F)cccc1Cl` (configuration not stated) stands -21.3%.
Under `Cc1cccnc1CC(C)Nc1nc(N)nc2c1CCNC2` (configuration not stated) stands -92%; under `Cc1ccccc1NC(=O)N1CCN(Cc2noc(C3CC3)n2)CC1`, -69.4%.
Under `CC(Cn1cccn1)NCc1cnc(N2CCCC2)nc1` (configuration not stated) stands -141%.
For `Cn1cc(NC(=O)Cn2cc(-c3ccccc3)ncc2=O)cn1`, the INHIBITION is listed as -15.3%.
Under `O=C(c1cc(Cl)ccc1OC1CCN(C2CCCC2)CC1)N1CCCO1` stands 53.5%; under `Cc1nn(C)c(N(C)C)c1CNC1CCc2c(F)cccc21` (configuration not stated), -24.9%; under `CCO[C@H]1CC[C@H]2[C@@H]1OCCN2C(=O)COc1ccccc1`, -106%.
The same measure for `COCCN1CC[C@@H](O)[C@@H]1Cc1ccccc1`: -32.4%.
The same measure for `Cc1ncc(CN2CC[C@@](C)(O)[C@H](Oc3cccc(F)c3)C2)cn1`: -18.7%.
For `Cc1ccc(CN2C[C@@H](C(=O)Nc3cccnc3)C[C@H]3OCC[C@H]32)o1`, the INHIBITION is -35.4%.
Under `CC(C)c1nn(C)c(N(C)C)c1CNCc1ccccc1CN(C)C` stands 59.5%; under `O=C(c1ccc(-n2cccn2)c(F)c1)N1CCCN2CCCC2C1` (configuration not stated), -23.2%.
